Assay results: PubChem BioAssay (NCI)
The panel holds about 83,000 compounds, 20% with a hit somewhere; the sample as a whole holds those more often.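 Negative percent growth values reflect cell death: -40 means 40% of the cells present at the start died, and -100 means all died.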 Activity calls are given as the source filed them. Rule for the calls: active = growth percent below 10; inactive = the rest.

Key:
Test in all cases: NCI-60 one-dose screen, 48 h (100 = growth as untreated, 0 = no growth, -100 = all killed)
Conditions in all cases: 10 µM unless noted
HCT-15 colon = test system: HCT-15 colon
HT29 colon = test system: HT29 colon
SNB-75 CNS = test system: SNB-75 CNS
SNB-19 CNS = test system: SNB-19 CNS
U251 CNS = test system: U251 CNS
SK-MEL-5 melanoma = test system: SK-MEL-5 melanoma
UACC-62 melanoma = test system: UACC-62 melanoma
LOX IMVI melanoma = test system: LOX IMVI melanoma
SK-MEL-28 melanoma = test system: SK-MEL-28 melanoma
SK-MEL-2 melanoma = test system: SK-MEL-2 melanoma
EKVX NSCLC = test system: EKVX NSCLC
SN12C renal = test system: SN12C renal
UO-31 renal = test system: UO-31 renal
TK-10 renal = test system: TK-10 renal
ACHN renal = test system: ACHN renal
CAKI-1 renal = test system: CAKI-1 renal
A498 renal = test system: A498 renal
CCRF-CEM leukemia = test system: CCRF-CEM leukemia
MOLT-4 leukemia = test system: MOLT-4 leukemia
PC-3 prostate = test system: PC-3 prostate

Measured: growth

COc1ccc(-c2nc3cc(C(=O)Nc4cc(OC)c(OC)c(OC)c4)ccc3n2C2CCCCC2)cc1
inactive: HCT-15 colon 80.2% | HT29 colon 102% | SNB-75 CNS 82% | SNB-19 CNS 98.1% | U251 CNS 96.6% | SK-MEL-5 melanoma 77.8% | UACC-62 melanoma 80.2% | LOX IMVI melanoma 95.5% | SK-MEL-28 melanoma 97% | SK-MEL-2 melanoma 95.6% | EKVX NSCLC 91.8% | SN12C renal 91.7% | UO-31 renal 78.7% | TK-10 renal 111% | ACHN renal 93.2% | CAKI-1 renal 97.4% | A498 renal 113% | CCRF-CEM leukemia 94.3% | MOLT-4 leukemia 83.1%

Cc1nn(-c2ccc(F)cc2)c2ncnc(Nc3ccc(NC(=O)Nc4ccc(Cl)c(C(F)(F)F)c4)cc3)c12
active: SK-MEL-2 melanoma -7.22% | ACHN renal 3.49%
inactive: HCT-15 colon 11.2% | HT29 colon 37.9% | SNB-75 CNS 32.4% | SNB-19 CNS 23.7% | U251 CNS 19.5% | SK-MEL-5 melanoma 61.1% | UACC-62 melanoma 11% | LOX IMVI melanoma 34.8% | SK-MEL-28 melanoma 17.8% | EKVX NSCLC 43.9% | SN12C renal 27.2% | UO-31 renal 40.1% | TK-10 renal 26.5% | CAKI-1 renal 12.4% | A498 renal 37.9% | CCRF-CEM leukemia 28.9% | MOLT-4 leukemia 26.4%

CN(C)S(=O)(=O)c1cccc(-c2nc3sc4c(c3c(=O)[nH]2)CCCC4)c1
active: SNB-75 CNS -12.3% | U251 CNS 1.85% | TK-10 renal -20.5% | A498 renal -29.8%
inactive: HCT-15 colon 115% | HT29 colon 19.5% | SNB-19 CNS 53.5% | SK-MEL-5 melanoma 77.3% | UACC-62 melanoma 71.1% | LOX IMVI melanoma 174% | SK-MEL-28 melanoma 82.2% | SK-MEL-2 melanoma 36.9% | EKVX NSCLC 56.1% | SN12C renal 28.3% | UO-31 renal 29.6% | ACHN renal 96.5% | CAKI-1 renal 65.5% | CCRF-CEM leukemia 35.5% | MOLT-4 leukemia 56.9%

COc1ccc(S(=O)(=O)N2CC3(COC3)C2)cc1NC(=O)c1[nH]c(C)c2c1CCCCC2=O
inactive: HCT-15 colon 70.1% | HT29 colon 19.2% | SNB-75 CNS 19.4% | SNB-19 CNS 54.9% | U251 CNS 62.8% | SK-MEL-5 melanoma 46.5% | UACC-62 melanoma 23.4% | LOX IMVI melanoma 17.3% | SK-MEL-28 melanoma 73.7% | SK-MEL-2 melanoma 62.7% | EKVX NSCLC 58.2% | SN12C renal 54.9% | UO-31 renal 40.4% | TK-10 renal 17.5% | ACHN renal 60.4% | CAKI-1 renal 20% | A498 renal 69.8% | CCRF-CEM leukemia 72.5% | MOLT-4 leukemia 76.4%

O=C(COc1cccc(/C=C2\COc3ccc(Cl)cc3C2=O)c1)c1ccc(Cl)cc1
inactive: HCT-15 colon 82% | HT29 colon 97.7% | SNB-75 CNS 67.8% | SNB-19 CNS 90.5% | U251 CNS 87.5% | SK-MEL-5 melanoma 94.3% | UACC-62 melanoma 80.9% | LOX IMVI melanoma 76.1% | SK-MEL-28 melanoma 119% | SK-MEL-2 melanoma 54.2% | EKVX NSCLC 101% | SN12C renal 97.3% | UO-31 renal 69.3% | TK-10 renal 98.4% | ACHN renal 91% | CAKI-1 renal 84.2% | A498 renal 111% | MOLT-4 leukemia 41.2%
active: CCRF-CEM leukemia 2.99%

N#Cc1c(N)n(CCNC(=O)c2ccccc2)c2nc3ccccc3nc12
inactive: HCT-15 colon 111% | HT29 colon 104% | SNB-75 CNS 116% | SNB-19 CNS 119% | U251 CNS 115% | SK-MEL-5 melanoma 132% | UACC-62 melanoma 103% | LOX IMVI melanoma 113% | SK-MEL-28 melanoma 123% | SK-MEL-2 melanoma 90.3% | EKVX NSCLC 123% | SN12C renal 120% | UO-31 renal 89.4% | TK-10 renal 102% | ACHN renal 118% | CAKI-1 renal 115% | A498 renal 135% | CCRF-CEM leukemia 133% | MOLT-4 leukemia 44.7%

COc1ccc(-n2nc(C)c3c(Nc4ccc(NC(=O)Nc5c(Cl)cccc5Cl)cc4)ncnc32)cc1
active: SK-MEL-5 melanoma 5.92% | UO-31 renal 8.74%
inactive: HCT-15 colon 72.2% | HT29 colon 31.4% | SNB-75 CNS 55.9% | SNB-19 CNS 79.4% | U251 CNS 63.3% | UACC-62 melanoma 46.7% | LOX IMVI melanoma 39.1% | SK-MEL-28 melanoma 81.9% | SK-MEL-2 melanoma 79.1% | EKVX NSCLC 67% | SN12C renal 77% | TK-10 renal 59.8% | ACHN renal 43.3% | CAKI-1 renal 57.9% | A498 renal 63.4% | CCRF-CEM leukemia 84.5% | MOLT-4 leukemia 81.7%

Brc1ccc(-c2csc(Nc3ccccn3)n2)cc1
inactive: HCT-15 colon 138% | HT29 colon 97.8% | SNB-75 CNS 93.4% | SNB-19 CNS 99.4% | U251 CNS 166% | SK-MEL-5 melanoma 75.5% | UACC-62 melanoma 75.5% | LOX IMVI melanoma 214% | SK-MEL-28 melanoma 149% | SK-MEL-2 melanoma 69.8% | EKVX NSCLC 70% | SN12C renal 95.7% | UO-31 renal 75.8% | TK-10 renal 101% | ACHN renal 217% | CAKI-1 renal 84.2% | A498 renal 91.3% | CCRF-CEM leukemia 74.8% | MOLT-4 leukemia 82.6%

CC/C=C\C[C@H](O)C/C=C1/C(=O)C=C[C@@]1(C)C/C=C\CCCC(=O)OC
inactive: HCT-15 colon 101% | HT29 colon 110% | SNB-75 CNS 99.1% | SNB-19 CNS 101% | U251 CNS 94.2% | PC-3 prostate 96.1% | SK-MEL-2 melanoma 103% | EKVX NSCLC 104% | UO-31 renal 92.1% | TK-10 renal 95.9% | ACHN renal 101% | CAKI-1 renal 96.9% | A498 renal 97.3% | CCRF-CEM leukemia 108% | MOLT-4 leukemia 94.4%

CCCCC/C(C=C(C#N)C#N)=C/c1ccccc1
inactive: HCT-15 colon 47% | HT29 colon 37% | SNB-75 CNS 96.6% | SNB-19 CNS 67.1% | U251 CNS 34.2% | SK-MEL-5 melanoma 71% | UACC-62 melanoma 48.9% | SK-MEL-28 melanoma 84% | SK-MEL-2 melanoma 82.4% | EKVX NSCLC 106% | SN12C renal 81.1% | UO-31 renal 34.7% | TK-10 renal 105% | ACHN renal 41.6% | CAKI-1 renal 81.4% | A498 renal 112% | CCRF-CEM leukemia 13.9% | MOLT-4 leukemia 13.4%
active: LOX IMVI melanoma 2.03%

COc1ccc(-n2nc(C)c3c(Nc4ccc(NC(=O)Nc5ccc(Cl)c(C(F)(F)F)c5)cc4)ncnc32)cc1
inactive: SNB-19 CNS 13.5% | CCRF-CEM leukemia 17.2%
active: HCT-15 colon -9.82% | HT29 colon 1.57% | SNB-75 CNS -4.71% | U251 CNS -29.2% | SK-MEL-5 melanoma -44.7% | UACC-62 melanoma 4.84% | LOX IMVI melanoma -81.4% | SK-MEL-28 melanoma 4.78% | SK-MEL-2 melanoma -30.2% | EKVX NSCLC 6.63% | SN12C renal 3.5% | UO-31 renal 4.67% | TK-10 renal 5.29% | ACHN renal 1.09% | CAKI-1 renal -3.15% | A498 renal -3.28% | MOLT-4 leukemia 8.28%

Cn1cc(C(=O)c2nc(-c3c[nH]c4ccccc34)no2)c2ccccc21
inactive: HCT-15 colon 25.6% | HT29 colon 35.8% | SNB-75 CNS 55.6% | SNB-19 CNS 91.8% | U251 CNS 92.4% | SK-MEL-5 melanoma 16.8% | UACC-62 melanoma 60.3% | LOX IMVI melanoma 83.9% | SK-MEL-28 melanoma 94% | SK-MEL-2 melanoma 65.3% | EKVX NSCLC 50.5% | SN12C renal 91.3% | UO-31 renal 61.6% | TK-10 renal 68.2% | ACHN renal 86.4% | CAKI-1 renal 56.9% | A498 renal 95.9% | CCRF-CEM leukemia 86.7% | MOLT-4 leukemia 72.5%

O=C1OCC2=C1C(c1ccncc1)c1cc3c(cc1N2CCO)OCO3 (stereo not given)
inactive: HCT-15 colon 103% | HT29 colon 106% | SNB-75 CNS 95.7% | SNB-19 CNS 100% | U251 CNS 96.7% | SK-MEL-5 melanoma 98.6% | UACC-62 melanoma 94.9% | LOX IMVI melanoma 99.9% | SK-MEL-28 melanoma 102% | SK-MEL-2 melanoma 107% | EKVX NSCLC 101% | SN12C renal 100% | UO-31 renal 94.7% | TK-10 renal 101% | ACHN renal 105% | CAKI-1 renal 99.3% | A498 renal 90% | CCRF-CEM leukemia 94% | MOLT-4 leukemia 107%

Cc1ccccc1COc1ccc(-c2ccnn2-c2ccc(Cl)cc2)cc1
inactive: HCT-15 colon 39.9% | HT29 colon 17.6% | SNB-75 CNS 60.7% | SNB-19 CNS 62% | U251 CNS 46% | SK-MEL-5 melanoma 66.6% | UACC-62 melanoma 60.7% | LOX IMVI melanoma 64.3% | SK-MEL-28 melanoma 69.4% | SK-MEL-2 melanoma 39.2% | EKVX NSCLC 77% | SN12C renal 67.6% | UO-31 renal 74.4% | TK-10 renal 83.8% | ACHN renal 77.6% | CAKI-1 renal 59.7% | A498 renal 57.5% | CCRF-CEM leukemia 42.4% | MOLT-4 leukemia 26.3%

Cn1cc(-c2nonc2-c2c[nH]c3ccccc23)c2cccnc21
inactive: HCT-15 colon 23.5% | HT29 colon 12.4% | SNB-75 CNS 21.2% | SNB-19 CNS 46.4% | U251 CNS 26% | SK-MEL-5 melanoma 26.3% | UACC-62 melanoma 41.5% | LOX IMVI melanoma 43% | SK-MEL-28 melanoma 61.5% | EKVX NSCLC 49.7% | SN12C renal 39.6% | UO-31 renal 55.7% | TK-10 renal 75.3% | ACHN renal 60.9% | CAKI-1 renal 39.3% | A498 renal 17.1% | CCRF-CEM leukemia 20.2% | MOLT-4 leukemia 16.5%
active: SK-MEL-2 melanoma 8.48%

COc1ccc(CCNc2nc3c(c(=O)n(Cc4ccc(Br)cc4)c(=O)n3C)n2C)cc1OC
inactive: HCT-15 colon 102% | HT29 colon 103% | SNB-75 CNS 84.5% | SNB-19 CNS 94.5% | U251 CNS 92% | SK-MEL-5 melanoma 68% | UACC-62 melanoma 74.8% | LOX IMVI melanoma 94.5% | SK-MEL-28 melanoma 99% | SK-MEL-2 melanoma 93% | EKVX NSCLC 83.7% | SN12C renal 91.1% | UO-31 renal 70.6% | TK-10 renal 111% | ACHN renal 89.7% | CAKI-1 renal 85.6% | A498 renal 92.6% | CCRF-CEM leukemia 99.7% | MOLT-4 leukemia 88.2%
